Screening results from PubChem.
DT40 TDP1 CPT: growth inhibition of DT40 Tdp1-/-;hTDP1 cells with camptothecin (screen for TDP1 inhibitors); chicken DT40 Tdp1-/-;hTDP1 cells + 20 nM CPT, ATP luminescence, 48 h; Potency, µM (highest dose often 46.2 µM), without a hit: at the highest dose activity change, negative = growth inhibition, hits mostly inhibitors; 420,000 tested, 12% active; note: potency is the fitted concentration of half-maximal effect; nearly all actives have a fitted effect of over 55% in size
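Chicken DT40 Tdp1-/- cells stably complemented with human TDP1 were seeded at 400 cells/well in medium containing 20 nM camptothecin, exposed to pin-transferred compounds, and grown at 37 °C for at least 48 hr. Viability was read as ATP luminescence.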
TDP1 cell noCPT: qHTS for Inhibitors of human tyrosyl-DNA phosphodiesterase 1 (TDP1): qHTS in cells in absence of CPT; AID 686978, 2013; Potency, µM (titrated, usually from 46.2 µM), without a hit: at the top dose activity change, negative = growth inhibition, most hits filed as inhibitors; DT40 Tdp1-/- hTDP1 cells, no CPT, ATP luminescence, 48 h; 420,000 tested, 15% active; note: potency is the fitted concentration of half-maximal effect; nearly all actives have a fitted effect of over 55% in size
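Chicken DT40 Tdp1-/- cells stably complemented with human TDP1 were seeded at 400 cells/well with DMSO in place of 20 nM camptothecin. After compound pinning, cells grew at least 48 hr at 37 °C; viability read by CellTiter-Glo luminescence.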
HT1080 IDH1KD tx: HT-1080 IDH1 knockdown cell toxicity (counter line) | HT-1080 IDH1 knockdown viability, ATP luminescence, 48 h | Potency, µM (titrated, usually from 46.1 µM), for inactives: top-dose activity, negative = toxicity, actives largely listed as cytotoxic | 360,000 tested, 2% active | AID 686971;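 note: potency is the fitted concentration of half-maximal effect; 0% = DMSO wells and -100% = cell-free medium wells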
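Viability of IDH1-knockdown HT-1080 fibrosarcoma cells was assessed by CellTiter-Glo after 48 h at 37 °C with titrated compound; concentration-effect curves were classified by fit quality and response size.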
HT1080-NT tox: kills 2HG-producing HT-1080-NT fibrosarcoma cells | HT-1080-NT fibrosarcoma viability, CellTiter-Glo ATP luminescence, 48 h | Potency, µM (doses to about 46.1 µM), without a hit: at the highest dose activity, negative = less viability, hits mostly cytotoxic | 360,000 tested, 1.6% active;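 note: NT is the 2HG producing partner of a matched IDH1 knockdown line; potency is the fitted concentration of half-maximal effect; 0% = DMSO-treated cells and -100% = media-only wells without cells; nearly all actives have a fitted effect of over 55% in size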
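HT-1080-NT fibrosarcoma cells (2HG-overproducing), 750 cells/well in RPMI with 5% FBS, dosed after 2 h and incubated 48 h at 37C. CellTiter-Glo luminescence normalized to DMSO and no-cell wells; concentration-response curves fitted and classed.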
IL1B secr inh: blocks inflammasome-driven IL-1 beta release. THP-1 LPS/ATP IL-1B secretion, AlphaLISA, 16 h; active compounds read low. activity change, % at 57.5 µM. 360,000 tested, 4.7% active. AID 743279; in the data active = activity change below about -50%; inconclusive = mostly about -30% to -49%
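THP-1 cells pretreated 1 hr with compounds (up to 57.5 uM final), then stimulated with LPS (250 ng/mL final) plus ATP (1.25 mM final); secreted IL-1B measured by AlphaLISA after 16 hr, decreased signal indicating inhibition.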
Starred values were filed as active, the others as inactive; ? = inconclusive; / = no result given; [ ] = dose if it differs, or a comment. Most compounds without a hit are left out; they make up all but 19% or so of the library. Unless noted, calls come from the whole dose curve; as a rule, active = well fitted curve in the direction sought with a large enough effect; inconclusive = small, poorly fitted or top-dose-only effect, or another doubt; inactive = no such curve, though single readings can be large; an effect the other way counts as inactive or inconclusive. Unless noted, % is set by controls: 0 for no effect and ±100 for the full control effect.

SMILES | DT40 TDP1 CPT | TDP1 cell noCPT | HT1080 IDH1KD tx | HT1080-NT tox | IL1B secr inh
CCOc1c2ccc(C(=O)NCc3ccc(C(F)(F)F)cc3C(F)(F)F)cc2nn1C | -16% | -23% | -28% | -15% | -51*
CCOC(=O)N1CCN(CC(O)COc2ccccc2C(C)CC)CC1 (centres undefined) | -4% | -8% | 2%[9.24 µM] | 12% | -2
CN1CC(c2ccc(Cl)c(Cl)c2)[C@@]2(COc3ccccc3C2=O)[C@@]12C(=O)Nc1ccccc12 (some centres undefined) | 18µM* | ? | 7% | -10% | -12
CCCCSc1nnc([C@H](CC(C)C)NC(=O)OC(C)(C)C)o1 | 18µM* | ? | 0% | 3% | 37
O=C(CCN1C(=O)/C(=C\c2ccccc2Cl)SC1=S)Nc1cccnc1 | -15% | ? | 12% | 8% | -52*
COc1ccccc1NC(=O)C(C)N1C(=O)C2CCCCC2C1=O (centres undefined) | -8% | 23% | 7% | 5% | 10
O=C1NC[C@H](CCCCN2C[C@H](Cc3ccc(O)cc3)N(CCC3CCCCC3)C(=O)C2=O)N(CCc2ccccc2)C1=O | -3% | 2% | 11% | 13% | -6
CCn1c2c(c(=N)c3c1CCC3)CCC2 | -7% | -6% | 20% | 7% | -13
O=C(CSc1nc(-c2ccccc2)cc(C(F)(F)F)n1)N1CCOCC1 | 0% | -24% | 1% | 4% | -19
CCOc1ccccc1NC(=O)Cn1c(=O)n(Cc2ccc(C(=O)NCCCOC)cc2)c(=O)c2ccccc21 | -3% | -15% | / | / | /
Cn1c(=O)nc2n(-c3ccc(Cl)c(Cl)c3)c3cc(Cl)ccc3cc-2c1=O | 14% | 15% | / | / | /
COCC(=O)N1CCC2CC1c1c(-c3ccc(C(F)(F)F)cc3)cccc12 (centres undefined) | 23µM* | ? | 0% | -4% | 4
CCCn1c(CC)nc([N+](=O)[O-])c1Sc1ccc(C)cc1 | -2% | -29% | -29% | -12% | -68*
O=C(CSc1nnc(COc2ccc(Br)cc2)o1)N1CCOCC1 | -33% | 18µM* | -14% | 21% | 42
O=S(=O)(c1cccc2c(S(=O)(=O)N3CCCC3)cccc12)N1CCCC1 | ? | 16µM* | 8% | 5% | 7
Cc1ccc2oc(-c3ccc(C)c(NC(=O)COc4ccccc4C)c3)nc2c1 | -14% | ? | / | / | /
Clc1ccc(/C(Cc2nc3ccccc3[nH]2)=N\Nc2ccccc2)cc1 | ? | ? | ? | ? | -84*
Clc1ccc2nc(CN3CCCc4ccccc43)cn2c1 | 13µM* | 18µM* | ? | ? | -78*
Cc1nc2cnc(Oc3ccccc3)nc2n(C2CC2)c1=O | -25% | ? | / | / | /
CNc1oc(-c2ccccc2)nc1S(=O)(=O)c1ccc(C)cc1 | -26% | -28% | -2% | -2% | -2
OCCOCCn1c(C2CCCN2c2nc(-c3ccc(F)cc3)cs2)nc2cc(C(F)(F)F)ccc21 (centres undefined) | 16µM* | ? | -28% | -11% | -12
COc1cc(SC)ccc1C(=O)NCc1ccc(C)cc1 | 16µM* | ? | ? | 4% | -13
COc1ccc(-c2cn3c(n2)sc2cc(C(=O)NCCCc4ccccc4)ccc23)cc1 | -23% | -10% | / | / | /
COc1c(C)cccc1C(=O)Nc1ccc(N2CCN(C(=O)c3ccccc3C)CC2)cc1 | 16µM* | 15µM* | -17% | 6% | -106*
O=C(Nc1nnc(-c2ccco2)o1)c1ccc(Cl)s1 | 21µM* | 16µM* | ? | -24% | 4
O=C(NC(=S)N1CCN(C/C=C/c2ccccc2)CC1)c1ccco1 | ? | 21µM* | 1% | 5% | 1
CCCn1c(N)c(C(=O)CSc2nnc(Cc3cccs3)n2C2CC2)c(=O)n(C)c1=O | ? | ? | 0% | -12% | 5
CCCOC(=O)CSc1nc(N)c(C#N)c(-c2ccco2)c1C#N | 5% | -27% | 10% | 13% | -88*
Cn1c(=O)[nH]c(=O)c2c1nc(N1CCN(Cc3ccccc3)CC1)n2CCCc1ccccc1 | 12µM* | 16µM* | 1% | -6% | 1
CCc1noc(C)c1C(=O)Nc1nc(-c2ccc(OC)cc2OC)cs1 | ? | 16µM* | -2% | -17% | 12
